# MEP2-GFP yeast: alters MEP2-GFP fluorescence in TOR pathway yeast screen; S. cerevisiae MEP2-GFP strain, flow cytometry GFP, 3 h; 100% = DMSO control level; GFP response vs DMSO, % at 10 µM; 330,000 tested, 0.51% active;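 active means GFP response versus DMSO above a set limit, roughly screen mean plus 3 SD, cut at about 180% in these data; inconclusive means fewer than 70 cells counted for a yeast strain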;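 further: median GFP fluorescence of the barcode-gated MEP2-GFP cells per well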
# CIT2 TOR yeast: modulators of TOR pathway CIT2-GFP in S. cerevisiae. 320,000 tested, 0.065% active. S. cerevisiae CIT2-GFP strain, flow cytometry, 3 h; 100 means same as DMSO wells. GFP response vs DMSO, % at 10 µM;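 active means GFP response relative to DMSO above a set limit, near the screen mean plus 3 SD, cut at about 150% in these data; inconclusive means Fewer than 70 cells measured for a yeast strain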;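 further: ratio of well median GFP fluorescence to mean of DMSO wells on the plate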
# RPL19A TOR yeast: yeast TOR pathway RPL19A-GFP modulation; S. cerevisiae RPL19A-GFP strain, flow cytometry, 3 h; hits give low values; 330,000 tested, 0.3% active; percent response vs DMSO, % at 10 µM; AID 2025;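 active means percent response vs DMSO below 50%; inconclusive means fewer than 70 events counted for the yeast strain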;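 further: median channel GFP fluorescence of the barcoded RPL19A-GFP strain; ratio of sample median GFP to plate DMSO average so 100% = DMSO; lower means less RPL19A-GFP as with rapamycin TOR inhibition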
# LAP4 TOR yeast: alters LAP4-GFP fluorescence in TOR pathway yeast screen; S. cerevisiae LAP4-GFP multiplex, flow cytometry GFP, 3 h; median GFP as percent of DMSO wells; GFP response vs DMSO, % at 10 µM; 320,000 tested, 0.34% active; AID 2023;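 active means GFP response vs DMSO above a set limit, about the screen mean plus 3 SD, cut at about 150% in these data; inconclusive means under 70 cell events counted for the yeast strain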
# AGP1 TOR yeast: yeast TOR pathway AGP1-GFP modulation; S. cerevisiae AGP1-GFP multiplex flow cytometry, 3 h; GFP as percent of DMSO wells; AID 2066; 320,000 tested, 0.02% active; GFP response vs DMSO, % at 10 µM;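 active means GFP response relative to DMSO above a set limit, near screen average plus 3 SD, cut at about 150% in these data; inconclusive means fewer than 70 cells counted for the yeast strain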;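 further: median GFP channel fluorescence of the gated AGP1 strain per well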
# JMJD2C inh: human JMJD2C demethylase inhibition; AID 2099; 330,000 tested, 0.069% active; inhibition, % at 2.35 µM; Q9H3R0; GST-JMJD2C(1-420) H3K9me3 demethylation, DELFIA europium;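 active means more than half of a compound's replicate wells show inhibition beyond 50%, single wells judged on their own value; inconclusive means some, but no more than half, of replicates pass 50% inhibition; inactive means no replicate passes 50% inhibition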;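 further: signal counts dimethyl H3K9 product captured on neutravidin plate; 0% = median of DMSO wells and 100% = 0.3 times that DMSO median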
# Target sequence (Q9H3R0 1-420 limits assumed): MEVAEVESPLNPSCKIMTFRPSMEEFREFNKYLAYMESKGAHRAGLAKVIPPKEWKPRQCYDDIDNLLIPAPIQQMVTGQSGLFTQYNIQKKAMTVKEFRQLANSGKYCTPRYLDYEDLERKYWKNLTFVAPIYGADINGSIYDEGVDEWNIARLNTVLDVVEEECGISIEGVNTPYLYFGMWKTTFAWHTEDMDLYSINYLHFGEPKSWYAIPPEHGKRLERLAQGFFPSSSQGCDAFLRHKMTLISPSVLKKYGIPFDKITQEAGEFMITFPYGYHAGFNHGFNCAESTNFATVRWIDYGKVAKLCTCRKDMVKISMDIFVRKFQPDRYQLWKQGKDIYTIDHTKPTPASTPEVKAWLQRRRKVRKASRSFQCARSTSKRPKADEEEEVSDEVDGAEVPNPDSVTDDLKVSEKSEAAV
# LAP4-GFP pick2: second confirmation of modulators of TOR reporter LAP4-GFP in yeast. shares compounds with LAP4 TOR yeast. S. cerevisiae LAP4-GFP strain, flow cytometry GFP, 3 h. GFP response vs DMSO, % at 10 µM. 590 tested, 20% active. AID 2621;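 active means GFP signal as percent of the solvent control above about 150%, meaning raised reporter expression, limit read from the data; inconclusive means fewer than 70 cells counted in the well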;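 further: ratio of well median GFP fluorescence to plate DMSO mean so 100% = DMSO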
# MEP2 cherry2: second confirmation of modulators of TOR reporter MEP2-GFP in yeast; S. cerevisiae MEP2-GFP strain, flow cytometry GFP, 3 h; 590 tested, 10% active; shares compounds with LAP4 TOR yeast; GFP response vs DMSO, % at 10 µM; AID 2622;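 active means GFP signal above 150% of the solvent control wells, that is a rise of more than half; inconclusive means fewer than 70 yeast cells counted in the well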;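 further: median channel GFP fluorescence of all gated yeast cells per well; ratio of median GFP to plate DMSO average so 100% = DMSO level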
# RPL19A-GFP pick2: second confirmation of modulators of TOR reporter RPL19A-GFP in yeast; shares compounds with LAP4 TOR yeast; S. cerevisiae RPL19A-GFP strain, flow cytometry GFP, 3 h; hits give low values; 100% means same as DMSO wells; GFP response vs DMSO, % at 10 µM; 590 tested, 3% active; AID 2623;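 active means under 65% GFP response relative to DMSO; inconclusive means yeast strain with under 70 measured events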;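 further: median GFP channel fluorescence per well over the all cells gate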
# CIT2-GFP pick2: second confirmation of modulators of TOR reporter CIT2-GFP in yeast. shares compounds with LAP4 TOR yeast. S. cerevisiae CIT2-GFP strain, flow cytometry GFP, 3 h; DMSO control wells read 100%. GFP response vs DMSO, % at 10 µM. 590 tested, 8% active. AID 2624;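 active means GFP response vs DMSO above about 150%, limit read from the data; inconclusive means fewer than 70 events counted for a yeast strain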;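 further: median green fluorescence per well over all gated yeast cells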
# AGP1 GFP CP2: second confirmation of modulators of TOR reporter AGP1-GFP in yeast | 590 tested, under 10 active | percent response vs DMSO, % at 10 µM | S. cerevisiae AGP1-GFP strain, flow cytometry GFP, 3 h | shares compounds with LAP4 TOR yeast | AID 2643;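 active means over 150 percent of DMSO response; inconclusive means yeast strain measured with under 70 events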;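 further: median GFP channel fluorescence over all cells without mother daughter split; sample median GFP divided by mean DMSO control so 100% equals DMSO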
# s288c autofluor: compound is autofluorescent in yeast s288c cells; shares compounds with LAP4 TOR yeast; S. cerevisiae s288c, 520 nm autofluorescence, flow cytometry, 3 h; hits give high values; zero means same as solvent-only cells; fluorescence change (kMESF span) at 33 µM; 610 tested, under 10 active;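 active means fluorescence span over the dose series, or activity score, above about 33, limit read from the data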
# Active calls of the source: *; ? = inconclusive; · = no result shown. This is a sample that favours compounds with a hit; in the whole collection about 0.97% have one here.
SMILES,MEP2-GFP yeast,CIT2 TOR yeast,RPL19A TOR yeast,LAP4 TOR yeast,AGP1 TOR yeast,JMJD2C inh,LAP4-GFP pick2,MEP2 cherry2,RPL19A-GFP pick2,CIT2-GFP pick2,AGP1 GFP CP2,s288c autofluor
C/C(=C\c1ccc(N(C)C)cc1)[N+](=O)[O-],102.4,100.1,101.9,155.2*,102.5,-0.6,103.2,92.6,98.5,111.2,98.6,·
Cc1ccsc1/C=C1\C(=O)NC(=S)N(C)C1=O,87.1,89.7,55.1,51.8,56.4,-5.2,103.2,127.5,66.8,79.3,64.4,-1.4
O=C1NC(=O)N(Cc2ccc(F)cc2)C(=O)/C1=C/c1cccs1,99.5,76.4,87.7,169.6*,90.8,2.5,196.2*,133.1,76.1,79.2,80.9,0.1
CC[C@H](C)/C=C(C)/C=C/C1=CC2=C(Cl)C(=O)[C@@](C)(OC(C)=O)C(=O)C2=CO1,79.0,74.0,28.4*,74.7,7.6,?,71.2,96.5,29.0*,76.9,14.1,2
CCCN(CC1CC1)CC(O)c1ccccc1 (centres undefined),104.2,105.5,105.0,94.3,98.7,5.4,·,·,·,·,·,·
O=C1NC(=O)C(=Cc2ccc(-c3ccc(S(=O)(=O)N4CCOCC4)cc3)o2)C(=O)N1,91.3,72.4,95.5,108.3,88.7,14.9,·,·,·,·,·,·
CC1(C)C[C@H]2C=C(C=O)[C@]3(C=O)C[C@]3(C)[C@H]2C1,121.7,103.0,61.0,149.4,70.4,-10.0,198.1*,201.3*,78.6,187.7*,91.3,1.4
O=C1NC(=O)C(=Cc2ccc(-c3ccc(Cl)cc3)o2)C(=O)N1,90.0,56.9,70.5,262.7*,65.8,-0.5,198.1*,123.1,84.0,102.9,88.9,0.5
Cc1c2cnn(CC(=O)N3CCC4(CC3)OCCO4)c(=O)c2c(C)n1Cc1ccccc1Cl,99.9,94.2,98.7,105.5,100.8,-9.1,·,·,·,·,·,·
C1=CC(Cc2cncs2)c2ccccc21 (centres undefined),99.2,102.5,102.3,106.2,104.2,8.3,·,·,·,·,·,·
CCCCCCCCn1sccc1=O,98.2,86.3,88.2,207.4*,72.3,-3.5,180.4*,185.2*,84.8,173.8*,86.6,1.6
N#CC(Br)Br,97.0,93.0,102.7,107.6,108.5,8.3,·,·,·,·,·,·
O=C1C(=O)c2ccccc2-c2ccccc21,98.6,81.0,95.0,105.5,77.3,-21.2,·,·,·,·,·,2.12
CN1C(=O)/C(=C/c2ccc(Cl)s2)C(=O)NC1=S,84.5,92.5,100.0,117.7,69.8,4.6,·,·,·,·,·,·
CC(=O)O[C@H]1[C@H]2O[C@]23[C@@H]2CC[C@]4(O)C[C@@H](O)CC[C@]4(C)C2CC[C@]3(C)[C@H]1c1ccc(=O)oc1 (some centres undefined),97.1,96.2,99.7,98.8,99.7,-6.1,·,·,·,·,·,·

# Source: PubChem (several laboratories)
